# Screens deposited in PubChem BioAssay by National Center for Advancing Translational Sciences (NCATS).
# Most compounds without a hit are left out; they make up all but 19% or so of the library.
# DT40 TDP1 CPT = DT40-hTDP1 cell growth loss with CPT | chicken DT40 Tdp1-/-;hTDP1 cells + 20 nM CPT, ATP luminescence, 48 h | Potency, µM (series often up to 46.2 µM), without a hit: at the top dose activity change, negative = growth inhibition, hits mostly inhibitors | actives 12% (n = 420,000) | AID 686979; note: potency is the fitted concentration of half-maximal effect; % is set by controls: 0 for no effect and ±100 for the full control effect; nearly all actives have a fitted effect of over 55% in size
#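 Cell growth measured by CellTiter-Glo luminescence after a minimum 48 h, 37 C compound exposure with 20 nM CPT in Tdp1-knockout DT40 cells stably expressing hTDP1, seeded 400/well; qHTS titration format.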
# TDP1 block = blocks human tyrosyl-DNA phosphodiesterase 1. Q9NUW8. recombinant TDP1, AlphaScreen DNA substrate cleavage. Potency, µM (titrated, usually from 130 µM), inactives show at the top dose activity change, negative = inhibition, usual class: inhibitors. actives 0.28% (n = 350,000); note: potency is the fitted concentration of half-maximal effect; % is set by controls: 0 for no effect and ±100 for the full control effect; nearly all actives have a fitted effect of over 40% in size
# Target sequence (Q9NUW8 whole entry, looked up): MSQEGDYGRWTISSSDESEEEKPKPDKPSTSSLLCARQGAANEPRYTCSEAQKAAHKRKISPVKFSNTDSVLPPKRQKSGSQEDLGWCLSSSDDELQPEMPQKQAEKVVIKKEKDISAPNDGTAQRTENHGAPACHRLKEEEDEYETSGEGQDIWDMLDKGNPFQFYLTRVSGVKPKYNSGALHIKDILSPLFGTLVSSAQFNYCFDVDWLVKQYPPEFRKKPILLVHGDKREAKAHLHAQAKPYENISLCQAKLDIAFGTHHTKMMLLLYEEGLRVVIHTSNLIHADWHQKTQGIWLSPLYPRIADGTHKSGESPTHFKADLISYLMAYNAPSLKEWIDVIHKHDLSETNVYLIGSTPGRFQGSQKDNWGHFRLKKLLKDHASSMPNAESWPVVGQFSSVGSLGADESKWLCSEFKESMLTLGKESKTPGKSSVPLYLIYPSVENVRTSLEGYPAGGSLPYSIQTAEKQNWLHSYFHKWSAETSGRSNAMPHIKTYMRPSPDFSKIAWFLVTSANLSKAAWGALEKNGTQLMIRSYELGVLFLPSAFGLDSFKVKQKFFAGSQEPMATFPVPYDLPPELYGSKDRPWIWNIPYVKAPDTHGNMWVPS
#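 Steps: enzyme plus compound, 15 min RT; add biotin/phosphotyrosine-FITC oligonucleotide (15 nM final), react 5 min; add donor/acceptor beads (10 ug/ml final), 10 min; read AlphaScreen. Tdp1 at 1 nM final.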
# TGFb SMAD3 inh = TGF-b pathway inhibition; AID 588855; Potency, µM (doses to about 46.1 µM), for inactives: at the highest dose activity, negative = inhibition, actives largely listed as inhibitors; HepG2 CAGA-GFP TGF-b/SMAD3 reporter, GFP fluorescence, 18 h; TGF-beta stimulated, 500 pg/mL final; actives 1.2% (n = 410,000); note: potency is the fitted concentration of half-maximal effect; % is set by controls: 0 for no effect and ±100 for the full control effect; nearly all actives have a fitted effect of over 65% in size
#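 Using HEPG2 CAGA-GFP reporter cells at 1000 cells/well, we pinned test compounds, stimulated with recombinant TGF-beta (500 pg/mL final) and measured total well GFP after 18 h.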
# HepG2 tox = counter-screen for TGF-b inhibitors: cytotoxicity in HepG2 cells. actives 0.76% (n = 410,000). Potency, µM (highest dose often 46.1 µM), for the others: top-dose activity change, negative = cytotoxicity, actives largely listed as cytotoxic. HepG2 CAGA-GFP viability, ATP luminescence, 18 h; note: potency is the fitted concentration of half-maximal effect
#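 HepG2 CAGA-GFP cells (1000/well, DMEM with 1% FBS) received compound, then TGF-beta at 500 pg/mL final, and were incubated 18 hours at 37 degrees C. Viability was read by CellTiter-Glo luminescence. Media-only wells were set as complete cell-killing and DMSO as no toxicity.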
# TDP1 cell noCPT = qHTS for Inhibitors of human tyrosyl-DNA phosphodiesterase 1 (TDP1): qHTS in cells in absence of CPT. DT40 Tdp1-/- hTDP1 cells, no CPT, ATP luminescence, 48 h. Potency, µM (highest dose often 46.2 µM), for inactives: at the top dose activity change, negative = growth inhibition, hits mostly inhibitors. actives 15% (n = 420,000); note: potency is the fitted concentration of half-maximal effect; % is set by controls: 0 for no effect and ±100 for the full control effect; nearly all actives have a fitted effect of over 55% in size
#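 DT40 Tdp1-/-;hTDP1 cells, no CPT (DMSO vehicle only), 400 cells/well; compounds pin-transferred; ≥48 hr, 37 °C; CellTiter-Glo 30 min RT dark, luminescence read.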
# IL1B secr inh = inflammasome signaling inhibition, IL-1 beta readout; activity change, % at 57.5 µM; actives 4.7% (n = 360,000); THP-1 LPS/ATP IL-1B secretion, AlphaLISA, 16 h; stronger effect = lower value; in the data active = activity change below about -50%; inconclusive = mostly about -30% to -49%; note: % is set by controls: 0 for no effect and ±100 for the full control effect
#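 THP-1 cells pretreated 1 hr with compounds (up to 57.5 uM final), then stimulated with LPS (250 ng/mL final) plus ATP (1.25 mM final); secreted IL-1B measured by AlphaLISA after 16 hr, decreased signal indicating inhibition.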
# Starred values were filed as active, the others as inactive; i = inactive; u = inconclusive; x = no result shown; [ ] = remark or other dose. Unless noted, calls come from the whole dose curve; as a rule, active = well fitted curve in the direction sought with a large enough effect; inconclusive = small, poorly fitted or top-dose-only effect, or another doubt; inactive = no such curve, though single readings can be large; an effect the other way counts as inactive or inconclusive.
SMILES,DT40 TDP1 CPT,TDP1 block,TGFb SMAD3 inh,HepG2 tox,TDP1 cell noCPT,IL1B secr inh
COc1ccccc1N1CCN(C(=O)CCn2c(=O)[nH]c3ccsc3c2=O)CC1,-5%,-2%,-4%,-2%,-8%,33
[N-]=[N+]=CC(=O)C(c1ccccc1)(c1ccccc1)c1ccccc1,3%,x,-18%,-31%,u,x
O=C(CN1C(=O)c2ccc([N+](=O)[O-])cc2C1=O)NCC1CCCO1 (configuration not stated),-2%,3%,27%,2%,-13%,0
CC(C)OCCCn1c(=O)c2ccccc2n2c(-c3ccccc3F)nnc12,-26%,9%,0%,-8%,u,x
CC(C)CN(C(=O)CSc1n[nH]c(-c2cccs2)n1)C1CCS(=O)(=O)C1 (configuration not stated),-6%,1%,6%,7%,-11%,29
CCN(Cc1cc(=O)n2ccsc2n1)Cc1nc2cc(OC)c(OC)cc2c(=O)[nH]1,7%,3%,7%,2%,22%,2
Cc1c(Br)c([N+](=O)[O-])nn1CC(=O)N1CCc2ccccc21,4%,0%,-6%,-11%,1%,-8
COc1ccc(CN(C)Cc2cc(=O)oc3cc(C)c(C(C)C)cc23)cc1OC,u,6%,u,-7%,u,-58*
Cc1ccc(NC(=O)COc2ccc(-c3nnco3)cc2)cc1S(=O)(=O)N1CCOCC1,u,3%,-1%,2%,13µM*,-23
O=C(Nc1cc(S(=O)(=O)N2CCOCC2)ccc1Cl)c1cc([N+](=O)[O-])ccc1Cl,u,2%,u,-5%,15µM*,-97*
O=C(CC1C(=O)NCCN1C(=O)Nc1ccc(Cl)cc1)Nc1ccc(F)cc1 (configuration not stated),-29%,-5%,u,-37%,-21%,-64*
COc1ccc(CCNC(=O)c2cc(-c3ccc(C)cc3O)n[nH]2)cc1OC,u,2%,-30%,-2%,21µM*,10
CC(C)Nc1nc2ccccc2c(=O)[nH]1,16µM*,3%,-14%,-4%,u,24
CCc1nnc(NC(=O)c2ccc(S(=O)(=O)N(CC(C)C)CC(C)C)cc2)o1,21µM*,-3%,u,-7%,18µM*,56
Cc1ccc(S(=O)(=O)NNC(=O)c2ccc(C(=O)N(c3ccccc3)c3ccccc3)cc2)cc1,16µM*,x,-23%,-17%,11µM*,x
O=C(CN1C(=O)NC2(CCCC2)C1=O)Nc1ccc(F)c([N+](=O)[O-])c1,-12%,10%,-18%,-40%,u,-66*
CC(C)c1nnc(NC(=O)c2nc(S(=O)(=O)Cc3ccccc3)ncc2Cl)s1,5.8µM*,5%,u,i,9.2µM*,-103*
COc1ccc(N2CCN(C(=O)CN3CCSc4ccccc43)CC2)cc1,x,5%,-5%,-3%,x,x
Cc1ccc(C)c(NC(=O)Cn2cc(C(=O)c3cccs3)c3ccccc32)c1,18µM*,2%,u,-18%,21µM*,x
Cc1ccc(NS(=O)(=O)c2cc([N+](=O)[O-])ccc2N/N=C/c2sc(N3CCOCC3)nc2-c2ccccc2)c(C)c1,21µM*,x,52%,2%,18µM*,0
COc1cccc(CNC(=O)COC(=O)c2cc(Br)c(Br)s2)c1,-9%,0%,-5%,-11%,1%,-13
COCCNc1oc(-c2ccccc2Cl)nc1S(=O)(=O)c1ccc(C)cc1,u,-1%,-4%,-4%,u,-57*
CN1CCN(S(=O)(=O)c2ccc(N3CCN(C(c4ccccc4)c4ccccc4)CC3)nc2)CC1,u,-2%,22%,0%,16µM*,19
FC(F)(F)c1ccccc1-c1nc(NC2CCNCC2)c2ccccc2n1,15µM*,x,x,x,u,x
CCN1C(=O)/C(=C/c2ccc(N3CCCC3)cc2)NC1=S,23µM*,7%,143%,-24%,23µM*,-67*
SMILES,DT40 TDP1 CPT,TDP1 block,TGFb SMAD3 inh,HepG2 tox,TDP1 cell noCPT,IL1B secr inh
CCOC(=O)c1csc(NC(=O)c2cc(OC)c(OC)c(OC)c2)n1,u,2%,-2%,-15%,u,-54*
O=C1CN(c2ccc(Cl)cc2)C2(CCCCC2)S1,29µM*,-1%,-3%,5%,u,3
COc1cccc(-c2nnc3n(Cc4ccc(C)cc4)c(=O)c4ccccc4n23)c1O,u,3%,-14%,-23%,26µM*,x
CC(OC(=O)CNC(=O)c1ccc2ccccc2c1)C(=O)NC1CCCCC1C (configuration not stated),-15%,3%,2%,-8%,-23%,-4
O=C(CSc1nc2c(c(=O)[nH]1)CCC2)Nc1ccccc1F,-12%,3%,-4%,2%,-11%,x
COc1ccc(C(=O)N2CCC[C@@]3(CCN(C)C3)C2)cc1,-7%,x,x,x,-18%,x
CCc1ccc(N2C(=O)C3CCCN3C2=S)cc1 (configuration not stated),6%,x,4%,-10%,u,-15
Cc1ccc(CNC(=O)c2nc(S(=O)(=O)Cc3ccc(C)cc3)ncc2Cl)cc1,5.8µM*,-2%,u,-50%,3.3µM*,x
CN1CCCC1CN1CCCC1 (configuration not stated),-12%,x,-1%,2%,-2%,20
CC1CCC(C(C)C)C(OCC(O)C[N+]2(C)CCCCC2)C1 (configuration not stated),u,4%,-1%,2%,12µM*,0
COc1cc2c(cc1OC)C(c1ccccc1N)=NCC2,u,-3%,4%,-2%,21µM*,-19
COc1cc(CC(=O)OCC(=O)NCc2cccs2)cc(OC)c1OC,-1%,0%,4%,-15%,0%,-7
Cc1cc(O)cc2c1O[C@](C)(CCC[C@H](C)CCC[C@H](C)CCCC(C)C)CC2,-9%,10%,x,x,-18%,x
COc1ccc(S(=O)(=O)N(Cc2cc3cc(C)ccc3[nH]c2=O)CC2CCCO2)cc1 (configuration not stated),u,2%,-17%,-21%,21µM*,-16
Cc1ccc(S(=O)(=O)Nc2ccccc2N2CCOCC2)cc1,21µM*,2%,-13%,0%,u,64
COc1ccccc1NC(=O)C(=O)NCC(c1cccnc1)N1CCc2ccccc2C1 (configuration not stated),u,0%,u,-13%,u,x
